In the library only some 11% were active in any assay of this set; here they are far more common.
Pf growth 96h = Primary qHTS for delayed death inhibitors of the malarial parasite plastid, 96 hour incubation. P. falciparum luciferase reporter growth, 96 h. Potency, µM (series often up to 28.7 µM), for inactives: at the highest dose activity change, negative = inhibition, actives largely listed as inhibitors. actives 6.9% (n = 320,000)
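Two-generation exposure (96 h) targets delayed-death phenotype. Reporter parasites carrying integrated firefly luciferase, in red cells at 2% hematocrit and 0.05% parasitemia final, kept at 37 C, 5% CO2; luminescence loss indicates inhibition.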
HCV inhibitor = qHTS Assay for Inhibitors of Hepatitis C Virus (HCV); Huh7.5.1 HCVcc-Cre infection, luciferase reporter, 44 h; Potency, µM (top dose mostly 41.8 µM), without a hit: top-dose activity change, negative = inhibition, usual class: inhibitors; actives 3.4% (n = 340,000); AID 651820, 2012
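Reporter virus HCVcc-Cre (~0.5 moi) infects cells exposed to compound; seeding density 1,000 cells/well with 4 h settling beforehand. Luminescence, 15 sec read, taken 44 h post-infection following a 15 min RT substrate incubation.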
AMA1-RON2 inh = qHTS for Inhibitors of AMA1-RON; Towards Development of Antimalarial Drug Lead: Primary Screen; Plasmodium falciparum AMA1 (3D7) - RON2 peptide interaction; AlphaScreen AMA1-biotinylated RON2 peptide binding; Potency, µM (top dose mostly 58.2 µM), inactives show top-dose activity change, negative = inhibition, actives largely listed as inhibitors; actives 0.2% (n = 360,000);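 also: 0% = vehicle wells and -100% = peptide control; nearly all actives have a fitted effect of over 45% in size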
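AMA1 (3D7) with his tag at 25 nM final met compounds first, then biotinylated RON2 peptide at 25 nM; detection used donor plus acceptor beads, 10 µg/mL apiece, read by AlphaScreen after 30 min at room temperature.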
Pf growth 48h = Primary qHTS for delayed death inhibitors of the malarial parasite plastid, 48 hour incubation; AID 504832, 2011; actives 5.9% (n = 310,000); P. falciparum luciferase growth in erythrocytes, 48 h; Potency, µM (top dose mostly 28.7 µM), without a hit: at the highest dose activity change, negative = inhibition, usual class: inhibitors
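Luminescence readout; reporter = integrated firefly luciferase in P. falciparum. RBC culture at 2% hematocrit, 0.1% parasitemia final, 37 C/5% CO2; decreased signal taken as growth inhibition.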
Active calls of the source: *; i = inactive; u = inconclusive; x = not tested or not shown; [ ] = another dose, or the depositor's remark. Calls follow the shape of the dose curve; as a rule, active = well fitted curve in the direction sought with a large enough effect; inconclusive = small, poorly fitted or top-dose-only effect, or another doubt; inactive = no such curve, though single readings can be large; an effect the other way counts as inactive or inconclusive. Unless noted, % is scaled to controls: 0 for no effect and ±100 for the full control effect; potency is read from the fitted curve at half-maximal effect.

SMILES	Pf growth 96h	HCV inhibitor	AMA1-RON2 inh	Pf growth 48h
CCOC(=O)c1cc2c(=O)n3cccc(C)c3nc2n(C)c1=N	26.9%	x	x	24.5%
Cc1ccc(N(Cc2ccccc2)C(=O)c2ccc(C)c(S(=O)(=O)N3CCOCC3)c2)cc1	2.08µM*	31.6µM*	-5.7%	6.57µM*
Cc1ccc(S(=O)(=O)c2c(COC(=O)c3ccccc3Cl)c(-c3ccccc3)nn2C)cc1	6.57µM*	u	1.2%	x
CCNC(=O)CC1C(=O)N(c2ccc(C)cc2)C(=O)N1CCc1sccc1C (stereo not drawn)	-7.9%	0.1%	-1.1%	-11.2%
CCN(CC)CCCNC(=O)c1cc(Cl)c(NC(=O)C2=C(C)OCCS2)cc1OC	u	11.2µM*	-3.3%	u
Cc1nc(Br)c(Br)c(C)c1Br	44.5%	-14.4%	0.0%	5.4%
CNC(=O)c1ccc(NC(=O)c2ccccc2OCc2c(C)noc2C)cc1	x	x	2.6%	x
CCN(Cc1ccccc1)c1ccc(N=Nc2nn(C)c(C)c2[N+](=O)[O-])cc1	u	u	10µM*	1.65µM*
Cc1csc2ncnc(NCCc3ccccn3)c12	12.5%	7.08µM*	-7.1%	18.2%
O=C(NC1=NCCS1)C1CCN(S(=O)(=O)c2ccccc2C(F)(F)F)CC1	u	14.6%	13.8%	u
COc1ccccc1-c1nnc(Sc2nc([N+](=O)[O-])nn2C)o1	1.85µM*	10µM*	-6.4%	x
CN1CCN(S(=O)(=O)c2ccc(SCCOc3ccccc3)nc2)CC1	u	-18.5%	-9.7%	-9.6%
O=C(Nc1ccc(Cl)cc1)c1ccc(OCC2CCCO2)cc1 (stereo not drawn)	i	-29.5%	15.3%	195.6%
O=C(CCS(=O)(=O)c1ccc(Cl)cc1)Nc1ccc(F)cc1	10.4µM*	14.0%	5.8%	-2.9%
C[N+](C)(CCOc1ccccc1)Cc1ccccc1 (tested in a mixture with another compound)	41.1%	x	-1.5%	10.4µM*
COc1ccc(/C=C/C(=O)NC(=S)NNC(=O)c2ccco2)cc1	10.4µM*	u	-5.8%	33.7%
COc1ccc(/C=C2\SC(=O)N(CCNC(=O)CN3C(=O)NC4(CCCC4)C3=O)C2=O)cc1	3.3%	u	-0.8%	30.2%
Cc1c(C(=O)NCC(c2ccco2)N2CCCC2)sc2ccccc12 (stereo not drawn)	x	-9.4%	-0.2%	x
Cc1ccc(CN(C)C(=O)CSc2nnc3n2CCCCC3)c(C)c1	7.38µM*	-7.0%	-5.4%	u
COc1cc(NC(C)CCCN)c2nc(C)ccc2c1Oc1ccc(F)cc1 (stereo not drawn)	x	x	88.3%	x
Cc1nc2c(ccc3nc(NC(=O)C(c4ccccc4)c4ccccc4)sc32)s1	10.4µM*	10µM*	0.0%	3.7µM*
CCOC(=O)C1CCN(CCC(=O)Nc2ccc(F)cc2)CC1	u	18.0%	-3.1%	-13.9%
CCCC(=O)N1CCN(c2ccc(NC(=O)c3cc4ccccc4o3)cc2)CC1	11.1%	10µM*	9.5%	u
CC(=O)Nc1c(C(=O)O)[nH]c2ccccc12	10.4µM*	16.3%	-2.8%	6.5%
COC(=O)CNC(c1ccccc1)c1cc(C)ccc1NS(=O)(=O)c1ccc(C)cc1 (stereo not drawn)	13.1µM*	6.31µM*	34.8%	9.28µM*
SMILES	Pf growth 96h	HCV inhibitor	AMA1-RON2 inh	Pf growth 48h
CC(C)(C)OC(=O)[C@H](Cc1ccccc1)NC(=O)c1[nH]cnc1C(=O)N[C@@H](Cc1ccccc1)C(=O)OCc1ccccc1	u	6.9%	100.7%	u
CCOc1cc(CNCCCN2CCOCC2)cc(Br)c1OCc1ccccc1Cl	u	3.55µM*	-13.2%	u
CCOC(=O)CSc1nc2sc3c(c2c(=O)n1C1CCCCC1)CCN(C)C3	u	u	-16.0%	1.47µM*
O=C(N/N=C/c1cc([N+](=O)[O-])ccc1N1CCNCC1)c1ccc([N+](=O)[O-])cc1	4.15µM*	u	23.2%	u
COc1ccc(OC)c(NC(=O)CN2CCC(NC(=O)c3ccccc3C)CC2)c1	6.3%	-7.9%	-1.6%	-16.0%
Cc1ccc(OCCCCN2CCCCC2)c(C)c1	u	15.7%	9.4%	42.6%
CCS(=O)(=O)Nc1c(C(=O)OC)[nH]c2ccccc12	x	0.1%	-0.2%	12.5%
CCOC(=O)c1[nH]ncc1CN1CCc2ccc(NC(=O)C3CCCO3)cc2C1 (stereo not drawn)	28.2%	7.1%	-2.7%	2.7%
N=c1c2c(n(Cc3ccc(Cl)c(Cl)c3)c3c1CCC3)CCCC2	10.1%	u	-2.1%	0.147µM*
Cc1cccc(C(=O)Nc2cc(S(=O)(=O)N3CCOCC3)ccc2N2CCCC2)c1	u	u	17.3%	u
COC(=O)c1sccc1S(=O)(=O)Nc1ccc(S(N)(=O)=O)cc1	8.8%	-4.5%	-16.2%	16.2%
COc1cc2c(cc1OC)C(C)N(C(=O)Nc1cc(C)cc(C)c1)CC2 (stereo not drawn)	u	-24.4%	-1.8%	u
CC(C)(C)S(=O)(=O)N1C[C@H]2CC/C=C\C/C=C\2[C@@H]1CCO	x	x	-4.0%	x
O=C1C2C(C(=O)N1CCN1CCN(Cc3ccc([N+](=O)[O-])cc3)CC1)[C@H]1C=C[C@@H]2C1 (stereo partly drawn)	20.8%	u	-11.4%	-4.2%
COc1cc2c(cc1OC)CN(CC(=O)Nc1ccc(S(=O)(=O)N3CCCC3)cc1)CC2	13.1µM*	-27.9%	-1.9%	0.0%
O=C(CSCc1cccc(F)c1)NCc1ccccc1	2.08µM*	18.2%	42.4%	302.4%
COc1ccc(N2CCN(C3CCCN(Cc4ccc(F)cc4Cl)C3)CC2)cc1 (stereo not drawn)	u	u	11.9%	u
CN(C)S(=O)(=O)c1ccc(Cl)c(NC(=O)COC(=O)c2ccc(O)cc2)c1	-17.8%	3.6%	6.1%	-14.7%
COc1ccc(C(CNC(=O)c2cccc(S(=O)(=O)N3CCCCC3)c2)N2CCCC2)cc1 (stereo not drawn)	10.4µM*	u	4.4%	u
CN(Cc1ccc(F)cc1)C(=O)CCc1nnc(-c2ccccc2)o1	8.28µM*	6.8%	0.0%	13.2%
COc1ccc(NC(=O)CCCSc2nc(-c3ccco3)cc(C(F)(F)F)n2)cc1OC	5.5%	15.8µM*	-10.0%	-27.7%
CCN1CCN(Cc2ccc(NC(=O)c3cc(NC(=O)C(=O)c4c[nH]c5ccccc45)cc(OC)c3)cc2C(F)(F)F)CC1	0.131µM*	-16.1%[8.37 µM]	u	0.37µM*
COc1ccc(-n2c(-c3ccccc3)c[n+]3c2CCC3)cc1	u	10µM*	-12.9%	u

Bioassay records: PubChem BioAssay, National Center for Advancing Translational Sciences (NCATS)
